PubChem BioAssay
“And” between values parts separate entries of the source, which are not always exact repeats. Identical values can stand only once. Inconclusive results are not listed. For part of these data: Potency and affinity values are given separately. The source made the active and inactive calls.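 The calls were made as follows, unless noted: active = normalized viability below 100% at a tested concentration; inactive = the rest.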

Assays:
[1] = modulation of C. elegans fzo-1 (AID 1259413; call rule not given here;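 also: fzo-1 mutant C. elegans worms in liquid wells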); conditions: C. elegans fzo-1 modulator screen, mean read-out; stronger effect = higher value
[2] = EMT-state selective cytotoxicity in co-culture – imaging, PC-3E GFP, TEM4-18 mCherry, primary screen (AID 1345086;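 active = compounds killing one labelled cell type while sparing the other, by normalised counts and ratio limits, not self-fluorescent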;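 as to all read-outs here: cells exposed to compound for 72 h before imaging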;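 as to red/green cell ratio (normalised): normalised mesenchymal count divided by normalised epithelial count so high means epithelial killing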); conditions: PC-3E GFP / TEM4-18 mCherry co-culture, imaging cell counts, at 1 µM; for red/green cell ratio (normalised): actives lie on both sides, counts scaled to control wells, 1 = unselective
[3] = tested on: Aerobactin synthetase IucA (Klebsiella pneumoniae); assay: inhibition of K. pneumoniae IucA enzyme – biochemical, Tocris library, absorbance (AID 1345561; call rule not given here;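 also: 100% = enzyme without compound and 0% = no enzyme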); conditions: purified IucA enzyme assay, absorbance (OD) read-out; stronger effect = lower value;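 tested at 8 µM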
[4] = viability loss in pontine glioma line – cell-based, SU-DIPG-XVII, MIPE5.0, CellTiter-Glo, qHTS, dose response (AID 1347060; cut-off not given, nearly all actives have AC50 up to about 26 µM;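 as to AC50: cells exposed to compound for 48 hours before viability readout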); conditions: CellTiter-Glo ATP luminescence
[5] = viability loss in pontine glioma line – cell-based, SU-DIPG-IV, MIPE4.0, CellTiter-Glo, qHTS, dose response (AID 1347063; cut-off not given, nearly all actives have AC50 up to about 30 µM;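 also: compound exposure lasted 48 hours before the viability readout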); conditions: CellTiter-Glo ATP luminescence
[6] = growth inhibition of DIPG cells – cell-based, MIPE4.0 library, CellTiter-Glo luminescence, qHTS (AID 1347066; cut-off not given, nearly all actives have AC50 up to about 30 µM;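 also: cells exposed to compound for 48 hours before readout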); conditions: SU-DIPG-VI viability, CellTiter-Glo ATP luminescence
[7] = JHH-DIPG-1 glioma cell viability, MIPE5.0 library, CellTiter-Glo luminescence, qHTS (AID 1347067; cut-off not given, nearly all actives have AC50 up to about 26 µM;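 also: cells exposed to compound for 48 hours before readout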); conditions: JHH-DIPG-1 glioma viability, CellTiter-Glo ATP luminescence
[8] = viability loss with induced miR-34 in A549 – imaging, A549 dox-inducible miR-34, nuclei and caspase counts, primary screen (AID 1347080;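 active = compounds whose cell count with miR-34 switched on is under 0.7 times the count with it off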); conditions: A549 miR-34 inducible, Hoechst nuclei count, 48 h
[9] = compounds altering HSF1 focus formation in cells – imaging, Selleck Cancer Library (AID 1347162; in the data active = plate-normalised HSF1 focus index below about 0.46); conditions: human cells, HSF1 nuclear foci imaging, at 10 µM; SSMD: measured here: HSF1 foci SSMD mean; cell count: measured here: cell number; plate-normalised HSF1 focus index: stronger effect = lower value
[10] = MELAS cybrid and Rieske KO viability enhancers – cell-based, MELAS cybrids, Rieske KO mouse fibroblasts, CellTiter-Glo, primary screen (AID 1508586;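 active = mean z-score across replicates of 1.96 or higher in either the MELAS or the Rieske mutant cell line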;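 also: z relative to plate mean and SD of compound and empty wells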); conditions: low glucose
[11] = drug combination growth inhibition, ovarian cancer – cell-based, oncology-focused library, rucaparib conditional, profiling panel (AID 1508598); conditions: patient-derived ovarian cancer cells, CellTiter-Glo viability, 144 h, stronger effect = lower value
[12] = biological target: Protein kinase 7 (PK7), Plasmodium falciparum 3D7 (PF3D7_0213400) (UniProt Q7YTF7); assay: inhibition of Plasmodium PK7 catalytic activity – biochemical, TCAMS antimalarial set, Kinase-Glo luminescence (AID 1159587; call rule not given here); conditions: recombinant PfPK7, Kinase-Glo ATP depletion luminescence
[13] = biological target: Calcium-dependent protein kinase 4 (Plasmodium falciparum (isolate 3D7)) (UniProt Q8IBS5); assay: PfCDPK4 kinase inhibitors, biochemical, TCAMS library (AID 1159588; cut-off not given, nearly all actives have IC50 up to about 0.91 µM); conditions: recombinant PfCDPK4, Kinase-Glo ATP depletion luminescence
[14] = blockers of cellular phospholipid synthesis – cell-based, LOPAC library, screen 4, primary screen (AID 1347384; call rule not given here); conditions: animal cells, phospholipid biosynthesis inhibition screen; at 10 µM
[15] = viability loss in pontine glioma line – cell-based, SU-DIPG-XIII, MIPE4.0, CellTiter-Glo, qHTS, dose response (AID 1347061; cut-off not given, nearly all actives have AC50 up to about 37 µM;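 also: cells exposed to compound for 48 hours before readout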); conditions: CellTiter-Glo ATP luminescence
[16] = viability loss in pontine glioma line – cell-based, SU-DIPG-XXV, MIPE5.0, CellTiter-Glo, qHTS, dose response (AID 1347065; cut-off not given, nearly all actives have AC50 up to about 26 µM;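 also: cells exposed to compound for 48 hours before ATP readout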); conditions: CellTiter-Glo ATP luminescence
[17] = growth inhibition of DIPG cells – cell-based, MIPE5.0 library, qHTS (AID 1347068; cut-off not given, nearly all actives have IC50 up to about 30 µM); conditions: SU-DIPG-XXV viability
[18] = viability loss in pontine glioma line – cell-based, JHH-DIPG-1, MIPE4.0, CellTiter-Glo, qHTS, dose response (AID 1347062; cut-off not given, nearly all actives have AC50 up to about 27 µM); conditions: JHH-DIPG-1 viability, CellTiter-Glo ATP luminescence
[19] = viability loss in pontine glioma line – cell-based, SU-DIPG-XIII, MIPE5.0, CellTiter-Glo, qHTS, dose response (AID 1347064; cut-off not given, nearly all actives have AC50 up to about 23 µM); conditions: CellTiter-Glo ATP luminescence
[20] = measured here: epithelial PC-3E GFP cell survival
[21] = measured here: mesenchymal TEM4-18 mCherry cell survival
[22] = MELAS cybrid survival, CellTiter-Glo 48 h, stronger effect = higher value
[23] = Rieske KO mouse fibroblast survival, CellTiter-Glo 72 h

Calcium-dependent protein kinase 4 (Plasmodium falciparum (isolate 3D7)), sequence (Q8IBS5 whole entry, looked up): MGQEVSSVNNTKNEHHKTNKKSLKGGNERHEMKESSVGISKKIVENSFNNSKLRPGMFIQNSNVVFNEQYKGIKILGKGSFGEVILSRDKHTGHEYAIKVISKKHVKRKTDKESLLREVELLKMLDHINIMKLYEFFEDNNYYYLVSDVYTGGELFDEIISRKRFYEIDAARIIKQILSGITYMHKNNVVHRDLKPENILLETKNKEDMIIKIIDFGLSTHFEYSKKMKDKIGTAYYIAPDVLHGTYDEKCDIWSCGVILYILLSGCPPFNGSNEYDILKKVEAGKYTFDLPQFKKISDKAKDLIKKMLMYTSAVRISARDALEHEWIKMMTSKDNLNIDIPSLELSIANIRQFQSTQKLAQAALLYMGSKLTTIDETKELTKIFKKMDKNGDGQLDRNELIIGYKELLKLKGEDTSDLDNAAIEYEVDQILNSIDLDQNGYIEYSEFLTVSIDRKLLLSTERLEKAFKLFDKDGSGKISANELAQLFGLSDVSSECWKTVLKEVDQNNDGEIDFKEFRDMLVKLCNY
Protein kinase 7 (PK7), Plasmodium falciparum 3D7 (PF3D7_0213400), sequence (Q7YTF7 1-343): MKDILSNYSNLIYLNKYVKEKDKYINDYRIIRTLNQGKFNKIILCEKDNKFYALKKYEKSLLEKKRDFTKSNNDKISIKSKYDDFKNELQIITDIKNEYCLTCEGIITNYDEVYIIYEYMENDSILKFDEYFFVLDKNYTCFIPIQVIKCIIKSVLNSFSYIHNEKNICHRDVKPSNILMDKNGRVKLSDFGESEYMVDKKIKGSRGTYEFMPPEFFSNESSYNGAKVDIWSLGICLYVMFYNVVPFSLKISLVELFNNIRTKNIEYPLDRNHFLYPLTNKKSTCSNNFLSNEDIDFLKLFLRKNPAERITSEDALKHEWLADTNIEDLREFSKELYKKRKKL

CCc1c2c(nc3ccc(OC(=O)N4CCC(N5CCCCC5)CC4)cc13)-c1cc3c(c(=O)n1C2)COC(=O)[C@]3(O)CC
2270 and 2120 and 2140: cell count ([8]; measured here: total cells without miR-34 induction)
0.32: normalised cell number [2, 20]
inactive: mean signal [1] 270 | red/green cell ratio (normalised) [2] 1.07 | remaining activity [3] 108% | outcome [6] | fold change ([8]; stronger effect = lower value, cell number ratio, induced over uninduced) 0.732 and 1.02 and 1.1 | plate-normalised HSF1 focus index [9] 0.983 | z-score [10, 22] -0.914 and -2.14 | viability ([11]; at 0.000305 µM, OCI-C5x cells, with rucaparib 10 µM, 100% = cells with rucaparib alone) 118% | viability ([11]; at 0.000305 µM, OCI-C5x cells, without rucaparib) 117% | viability ([11]; at 0.000305 µM, OCI-P5x cells, with rucaparib 20 µM, 100% = cells with rucaparib alone) 102% | viability ([11]; at 0.000305 µM, OCI-P5x cells, without rucaparib) 105% | viability ([11]; at 0.00122 µM, OCI-C5x cells, with rucaparib 10 µM, 100% = cells with rucaparib alone) 121% | viability ([11]; at 0.00122 µM, OCI-C5x cells, without rucaparib) 124% | viability ([11]; at 0.00122 µM, OCI-P5x cells, with rucaparib 20 µM, 100% = cells with rucaparib alone) 104% | viability ([11]; at 0.00122 µM, OCI-P5x cells, without rucaparib) 105% | viability ([11]; at 0.00488 µM, OCI-C5x cells, with rucaparib 10 µM, 100% = cells with rucaparib alone) 107% | viability ([11]; at 0.00488 µM, OCI-C5x cells, without rucaparib) 112% | viability ([11]; at 0.00488 µM, OCI-P5x cells, with rucaparib 20 µM, 100% = cells with rucaparib alone) 108% | viability ([11]; at 0.00488 µM, OCI-P5x cells, without rucaparib) 106% | viability ([11]; at 0.0195 µM, OCI-C5x cells, with rucaparib 10 µM, 100% = cells with rucaparib alone) 115% | viability ([11]; at 0.0195 µM, OCI-C5x cells, without rucaparib) 124% | viability ([11]; at 0.0195 µM, OCI-P5x cells, with rucaparib 20 µM, 100% = cells with rucaparib alone) 101% | viability ([11]; at 0.0195 µM, OCI-P5x cells, without rucaparib) 105% | viability ([11]; at 0.0781 µM, OCI-C5x cells, with rucaparib 10 µM, 100% = cells with rucaparib alone) 115% | viability ([11]; at 0.0781 µM, OCI-C5x cells, without rucaparib) 109% | viability ([11]; at 0.0781 µM, OCI-P5x cells, without rucaparib) 102% | viability ([11]; at 0.313 µM, OCI-C5x cells, without rucaparib) 106%
1660 and 2170 and 2350: cell count ([8]; measured here: total cells with miR-34 induction, stronger effect = lower value)
active: AC50 [4] 0.263 µM | AC50 [5] 4.69 µM | AC50 [7] 23.5 µM | viability ([11]; at 0.0781 µM, OCI-P5x cells, with rucaparib 20 µM, 100% = cells with rucaparib alone) 89.3% | viability ([11]; at 0.313 µM, OCI-C5x cells, with rucaparib 10 µM, 100% = cells with rucaparib alone) 94% | viability ([11]; at 0.313 µM, OCI-P5x cells, with rucaparib 20 µM, 100% = cells with rucaparib alone) 81.1% | viability ([11]; at 0.313 µM, OCI-P5x cells, without rucaparib) 89.6% | viability ([11]; at 1.25 µM, OCI-C5x cells, with rucaparib 10 µM, 100% = cells with rucaparib alone) 70.2% | viability ([11]; at 1.25 µM, OCI-C5x cells, without rucaparib) 87% | viability ([11]; at 1.25 µM, OCI-P5x cells, with rucaparib 20 µM, 100% = cells with rucaparib alone) 64.9% | viability ([11]; at 1.25 µM, OCI-P5x cells, without rucaparib) 57.1% | viability ([11]; at 5 µM, OCI-C5x cells, with rucaparib 10 µM, 100% = cells with rucaparib alone) 50.5% | viability ([11]; at 5 µM, OCI-C5x cells, without rucaparib) 36.9% | viability ([11]; at 5 µM, OCI-P5x cells, with rucaparib 20 µM, 100% = cells with rucaparib alone) 34.4% | viability ([11]; at 5 µM, OCI-P5x cells, without rucaparib) 21.1%
7510: cell count [9]
-0.515: SSMD [9]
0.34: normalised cell number [2, 21]
-0.882 and -1.55: z-score [10, 23]
1.79 and 1.27 and 1.62: fold change ([8]; measured here: relative caspase fold change +Dox/-Dox)

O=C(Nc1cccc(C2=NCCN2)c1)Nc1cccc(C2=NCCN2)c1
inactive: outcome [12] | outcome [13]

OCc1cc(C(O)CNCCCCCCOCCCCc2ccccc2)ccc1O (stereo not given)
0.97: normalised cell number [2, 21]
inactive: mean signal [1] 253 | red/green cell ratio (normalised) [2] 1.18 | remaining activity [3] 115% | outcome [14] | z-score [10, 22] 0.496 and 0.0699
-0.33 and 0.063: z-score [10, 23]
0.82: normalised cell number [2, 20]

CCOC(=O)c1ncn2c1CN(C)C(=O)c1cc(F)ccc1-2
0.977 and -0.775: z-score [10, 23]
inactive: mean signal [1] 276 | red/green cell ratio (normalised) [2] 0.89 | remaining activity [3] 110% | outcome [4] | outcome [15] | outcome [5] | outcome [16] | outcome [6] | outcome [7] | outcome [17] | outcome [14] | z-score [10, 22] 0.109 and 0.0778
0.84: normalised cell number [2, 21]
0.95: normalised cell number [2, 20]

CC(C)NCC(O)COc1ccc(CCOCC2CC2)cc1 (stereo not given)
1.02: normalised cell number [2, 21]
1.26: normalised cell number [2, 20]
inactive: mean signal [1] 281 | red/green cell ratio (normalised) [2] 0.81 | remaining activity [3] 100% | outcome [4] | outcome [15] | outcome [18] | outcome [5] | outcome [19] | outcome [16] | outcome [6] | outcome [7] | outcome [17] | outcome [14]
